In the library only some 1.3% were active in any assay of this set; here they are far more common.
S1P4 agonist = agonists of human S1P4 receptor. O95977. S1P4-expressing cell line, agonist reporter assay. activation, % at 4.98 µM. 0.35% of 220,000 active. AID 1509; in the data active = activation above about 11%;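 note: 0% = DMSO vehicle and 100% = reference agonist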
PERK inhibitor = inhibitors of human PERK kinase. Q9NZJ5. CHO PERK-DD fusion, SEAP luminescence translation reporter. inhibition, % at 5.6 µM. 0.17% of 220,000 active. AID 1416;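 active = inhibition above the mean inhibition of all tested compounds plus 3 SD, set separately per screening campaign, cut at about 2.9% in these data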;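 note: PERK kinase domain activated by AP20187 dimerizer at 100 nM; 0% = DMSO with dimerizer and 100% = rapamycin at 8.4 µM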
Calpain2 inh = blocks pig calpain II enzyme activity; purified calpain II, fluorogenic peptide substrate, 30 min; inhibition, % at 16 µM; 0.37% of 220,000 active; AID 1236;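 active = inhibition above about 50%, limit read from the data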
S1P4 antag = blocks the human S1P4 receptor; O95977; AID 1510; 0.26% of 220,000 active; inhibition, % at 4.98 µM; S1P4-expressing cells, antagonist mode, reporter read-out; in the data active = inhibition above about 29%;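 note: 0% = wells stimulated with agonist and 100% = vehicle wells without agonist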
S1P3 antag = antagonists of human S1P3 receptor | Q99500 | CHO S1P3 NFAT-BLA reporter, FRET fluorescence, antagonist mode | inhibition, % at 4.98 µM | 0.27% of 170,000 active | AID 485;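 active = inhibition above the plate cutoff, the mean inhibition of test wells on that plate plus 3 SD, cut at about 28% in these data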;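 note: cells challenged with S1P at its EC80 of 0.8 µM; blue over green emission ratio from cleaved BLA substrate after 4 h stimulation; 0% = S1P-stimulated wells and 100% = unstimulated DMSO-only wells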
The depositor's hits bear a star; x = not tested or not shown.

SMILES	S1P4 agonist	PERK inhibitor	Calpain2 inh	S1P4 antag	S1P3 antag
O=c1ccc(-c2ccccc2)n[nH]1	-3	3.0*	22	-10	x
CCOC(=O)C1=C(Nc2ccc(OC)cc2)OCC1=O	1	2.9*	2	8	0
O=C(CN1CCCCC1)Nc1scc2c1c(=O)oc1ccccc12	0	0	-11	-2	-1
O=C1CCN(S(=O)(=O)c2ccccc2)CCN1CCOCc1cccc(F)c1	x	x	14	x	x
Cc1nnc(NC(=O)CSc2nnc(Cc3cccn3C)n2-c2cccc(C(F)(F)F)c2)s1	0	1	-47	-6	88*
CC1CCCCN1C(=O)Cn1cc(C(=O)c2ccco2)c2ccccc21 (stereo not drawn)	-4	-2	25	-32	96*
COc1ccc(NC2c3ccccc3C(=O)N2c2ccccn2)cc1 (stereo not drawn)	0	-1	1	-12	7
N#CC1CC(c2ccccc2)Nc2cc(Cl)ccc2N1 (stereo not drawn)	2	2	22	0	2
COc1ccc(S(=O)(=O)N2CCC3(CC2)OCCO3)cc1	1	2	2	-12	-4
COCCNC(=O)c1c[nH]n2c(=O)cc(C3CCN(C(=O)OC(C)(C)C)CC3)nc12	1	3.8*	-1	4	x
O=C1CN(O)C=C2N=c3ccccc3=C2N1c1ccc([N+](=O)[O-])cc1	0	1	58*	5	7
N#CC(c1cccc(Cl)c1)c1ccc2c(C(F)(F)F)cc(C(F)(F)F)nc2n1 (stereo not drawn)	0	1	63*	0	x
Cc1ccc(C)c(N(C(=O)Cc2cccs2)C(C(=O)NC2CCCC2)c2ccc(C)o2)c1 (stereo not drawn)	-1	2	53*	-3	x
COc1ccc(/C=C/C(=O)Nc2cc(C)on2)cc1	2	1	33	-16	7
CCCCOC(=O)CSc1nnc(-c2cc(OC)c(OC)c(OC)c2)o1	2	1	7	-25	-10
CC1=C(C(=O)OCC2CCCO2)C(c2ccc(C)o2)C2=C(CC(c3ccc(N(C)C)cc3)CC2=O)N1 (stereo not drawn)	-2	0	99*	-10	7
CCOC(=O)c1cn(-c2nc(-c3ccc(Cl)cc3)cs2)c2c(F)c(N3CC(C)OC(C)C3)c(F)cc2c1=O (stereo not drawn)	1	3.2*	-40	-10	x
CCOC(=O)c1ccc(NC(=O)Nc2ncccc2C)cc1	2	0	51*	-1	-9
CC(Cc1ccccc1)NC(=S)CN1CCCC1=S (stereo not drawn)	1	1	-11	2	-2
CC(C)Oc1ccc(CCC(=O)NNC(=O)CCC(=O)O)cc1	0	3.1*	-1	7	-14
COc1ccc(/C=C/C(=O)c2ccccc2O)cc1	0	0	24	23	-19
CCOC(=O)c1ccc(CC(=O)c2oc3cc(O)ccc3c2C)o1	0	2	-74	-1	9
O=C1OCC2=C1C(c1ccc(F)cc1)c1cc3c(cc1N2)OCCO3 (stereo not drawn)	1	0	-119	-2	35*
COc1ccc(-n2c(-c3ccco3)nc3c(cnn3-c3ccccc3C)c2=O)cc1	-1	-2	-18	-4	-5
CSCCC1C(C#N)=C(N)Oc2n[nH]c(-c3cccs3)c21 (stereo not drawn)	-1	3.1*	-18	11	19
SMILES	S1P4 agonist	PERK inhibitor	Calpain2 inh	S1P4 antag	S1P3 antag
COC(=O)C1=C(N)Oc2cc(C)n(C)c(=O)c2C1c1ccc(Cl)cc1 (stereo not drawn)	-2	1	3	-8	71*
CSc1nsc(SCC(=O)N2CCCCC2)n1	-1	0	13	-15	-3
Clc1ccc(CSc2nnc(-c3c[nH]c4ccccc34)o2)cc1	0	1	23	-2	x
CCCCOC(=O)CSc1nc2ccccc2o1	-1	2	19	-11	6
Cc1nn2c(COc3ccc(NC(=O)c4ccccc4Cl)cc3)nnc2c2ccccc12	-3	-1	-46	0	-5
N#Cc1c(NC(=O)c2cccc(S(=O)(=O)Nc3ccc(C(=O)O)cc3)c2)sc2c1CCCC2	-1	2	52*	0	6
CC(=O)C1C(c2ccco2)c2c(noc2C)CC1(C)O (stereo not drawn)	-2	3.0*	2	4	x
NC(=O)c1nnsc1Sc1c(C(N)=O)nnn1-c1cccc(N)c1	-1	2	-15	-10	-13

High-throughput results as filed in PubChem BioAssay.
